PubChem BioAssay AID1347075 (National Center for Advancing Translational Sciences (NCATS), 2019)
Out of some 400,000 compounds screened, about 5,500 (1.4%) were called active. Another 9% or so got no clear call; they are omitted. Shown is part of a subset that was picked to be rich in actives. A number with no mark means an inactive call. Calls follow the shape of the dose curve; as a rule, active = well fitted cell-killing curve with a large enough effect; inconclusive = small, poorly fitted or top-dose-only effect, or effect the other way; inactive = flat fitted curve, though single readings scatter.

Assay: qHTS assay for MDR1-selective chemotherapeutics: Primary screen using the parental adenocarcinoma cell KB-3-1; also: nearly all actives have a fitted effect of over 60% in size
Details: KB-3-1 viability, CellTiter-Glo ATP luminescence, 72 h; series mostly up to 46.1 µM; activity change, negative = cytotoxic: at the top concentration
How it was run: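 Parental KB-3-1 viability, qHTS format: 72 h compound exposure, 37 °C; CellTiter-Glo; media-only wells and DMSO plates as controls; concentration-effect fits on corrected data.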
% is scaled to controls: 0 for no effect and ±100 for the full control effect; potency is read from the fitted curve at half-maximal effect.

Compared with `Cn1c(-c2ccc(C(=O)c3ccccc3)s2)nc2ccccc21`, `Cc1ccc2nc(CNC(=O)c3ccccc3)[nH]c2c1` is higher in “activity change, negative = cytotoxic” value: -3.28% for the first, 2.91% for the second.

First: Cc1c(C(=O)Nc2ccccc2)sc2nc3n(c(=O)c12)CCCCC3
Second: O=C(NCc1ccccc1Cl)c1cccn1-c1nnc(N2CCCCC2)s1
The “activity change, negative = cytotoxic” value of the first is higher: 9.47% for the first, -2.97% for the second.

Going from `CCN(Cc1ccccc1)Cc1c(O)ccc2c(=O)c(-c3ccc(Cl)cc3Cl)coc12` to `CCN(CCCNC(=O)c1cc2c(=O)n(CC)c3ccccc3c2s1)Cc1ccccc1`, the “activity change, negative = cytotoxic” value falls from 1.32% to -19.2%.

Compared with `CC1CN(C(=O)N2CCC(C(=O)NCc3ccco3)CC2)c2cc(Cl)ccc2O1` (centres undefined), `O=S(=O)(NCC(c1ccco1)N1CCOCC1)c1cc(F)ccc1F` (centres undefined) is higher in “activity change, negative = cytotoxic” value: -3.94% for the first, 1.35% for the second.

Going from `COc1ccc(-c2noc(CCC(=O)N(C)c3ccccc3C)n2)cc1` to `COc1ccc(CC(=O)Nc2ccc(-c3nc4ccccc4s3)c(C)c2)cc1`, the “activity change, negative = cytotoxic” value rises from 4.45% to 10.3%.

First: Cc1nc2ccccc2c(=O)n1-c1ccc(NS(=O)(=O)c2ccc(F)cc2F)cc1
Second: O=C1CCc2cc(S(=O)(=O)Nc3cccc(Oc4ccccc4)c3)ccc2N1
The “activity change, negative = cytotoxic” value of the first is higher: -2.73% for the first, -28.1% for the second.

Compared with `Cc1cc2n(n1)C(c1cc(C(C)(C)C)c(O)cc1O)Nc1ccccc1-2` (centres undefined), `CCOC(=O)c1ccc(N2C(=O)c3n[nH]c(C)c3C2c2ccc(O)c(OC)c2)cc1` (centres undefined) is higher in “activity change, negative = cytotoxic” value: 0% for the first, 1.28% for the second.

Going from `O=C(CCC1N=C2c3ccccc3N=C(SCc3ccccc3F)N2C1=O)NCCc1ccccc1` (centres undefined) to `O=C(Cn1c(=O)n(Cc2ccccc2)c(=O)c2sc3ccccc3c21)Nc1ccccc1F`, the “activity change, negative = cytotoxic” value falls from -0.17% to -3.72%.

Compared with `COc1cccc(CNC(=O)Cc2csc3nc(-c4ccccc4)cn23)c1`, `COc1ccc(CN2C(=O)C(NC(=O)c3cccc(C)c3)(C(F)(F)F)N=C2c2ccccc2)cc1` (centres undefined) is lower in “activity change, negative = cytotoxic” value: -0.279% for the first, -5.67% for the second.

Going from `COc1ccc(NC(=O)CSc2nc3ccccc3[nH]2)cc1` to `COc1ccc(NC(=O)CSc2nnc(-c3nnn(-c4ccc(F)cc4)c3C)o2)cc1`, the “activity change, negative = cytotoxic” value rises from 4.45% to 16.7%.

First: COc1ccc(CCNc2ncnc3onc(-c4ccc(Cl)cc4)c23)c(OC)c1
Second: COc1ccc2cc(CNc3ccc(OC)c(OC)c3)c(=O)n(CC(=O)Nc3ccccc3F)c2c1
The “activity change, negative = cytotoxic” value of the first is lower: -5.86% for the first, 7.88% for the second.

First: COc1ccc(Cl)cc1NC(=O)CSc1nc(-c2cccs2)cc(C(F)(F)F)n1
Second: COc1ccc(Cl)cc1NC(=O)CN(C)C(=O)c1ccc2n[nH]nc2c1
The “activity change, negative = cytotoxic” value of the first is lower: -13.2% for the first, 0.871% for the second.

Going from `C=CCNC(=O)c1ccc2nc(-c3ccco3)c(-c3ccco3)nc2c1` to `CCOC(=O)c1ccc(N2C(=O)c3n[nH]c(-c4ccco4)c3C2c2ccc(O)cc2)cc1` (centres undefined), the “activity change, negative = cytotoxic” value falls from 2.54% to -1.36%.

Going from `CC(C)(C)OC(=O)N(Cc1ccco1)S(=O)(=O)c1ccccc1Br` to `CN(C)c1ccc(CSc2ccccc2)cc1`, the “activity change, negative = cytotoxic” value rises from -12.7% to -1.01%.

Compared with `Cc1ccc(C)c(NC(=O)CSC2=Nc3ccccc3N=C(c3ccc(F)cc3)C2)c1`, `Cc1cccc(-n2ccnc2SCC(=O)Nc2cccc3ccccc23)c1C` is higher in “activity change, negative = cytotoxic” value: -1.82% for the first, 14.9% for the second.

First: CCOC(=O)C1CCN(c2csc3ccc(C)cc3c2=O)CC1
Second: Cc1ccc(C)c(N2CCN(C(=O)C3CCC(CNS(=O)(=O)c4cccs4)CC3)CC2)c1 (centres undefined)
The “activity change, negative = cytotoxic” value of the first is higher: 1.53% for the first, -7.67% for the second.

First: CN(C)c1ccc(/C=C/c2c3ccccc3nc3ccccc23)cc1
Second: O=C(Nc1ccc2ccccc2c1)Nc1nnc(-c2ccc(O)cc2)s1
The “activity change, negative = cytotoxic” value of the first is lower: 6.58% for the first, 9.05% for the second.

Compared with `CCc1ccc(OCCCn2c(CCCNC(=O)C3CCCCC3)nc3ccccc32)cc1`, `O=C(Cn1cnc2c(cnn2-c2ccc(F)cc2)c1=O)NCCc1ccccc1` is higher in “activity change, negative = cytotoxic” value: 0% for the first, 4.89% for the second.

First: COc1cccc(N2CCN(S(=O)(=O)c3cc(Br)cc4c3N(C(=O)C3CC3)CC4)CC2)c1
Second: O=c1cc(COc2cccc(C(F)(F)F)c2)nc2sc3c(n12)CCCC3
The “activity change, negative = cytotoxic” value of the first is lower: -8.04% for the first, 14.6% for the second.

Compared with `CCCCC12CN3CC(C)(CN(C1)C3c1ccc(O)c(OC)c1)C2=O` (centres undefined), `Cc1ccc(C)c(Oc2c(C(F)(F)F)oc3c(CN4CCN(C)CC4)c(O)ccc3c2=O)c1` is higher in “activity change, negative = cytotoxic” value: 0.281% for the first, 7.76% for the second.

First: Cc1cc(C)c(NC(=O)c2cc3sc(Cl)cc3n2C)c(C)c1
Second: Cc1cc(C)cc(-n2ccnc2SCC(=O)Nc2nc3ccccc3s2)c1
The “activity change, negative = cytotoxic” value of the first is lower: 1.75% for the first, 3.34% for the second.

Going from `Cc1cccc(CN2Cc3cccc4c3[C@H](C=CC4)CC2=S)c1` to `CC(C)Cn1c(=O)c2ccccc2n2c(-c3cccc(Cl)c3)nnc12`, the “activity change, negative = cytotoxic” value rises from -2.25% to 2.56%.

Compared with `CC(=O)Cn1cnc2c(cnn2-c2ccccc2)c1=O`, `NC(N)=Nc1nc2ccc(Br)cc2c(=O)[nH]1` is lower in “activity change, negative = cytotoxic” value: 11.5% for the first, 3.81% for the second.

First: COc1ccc(-c2noc(CSc3nc(C)cc(=O)[nH]3)n2)cc1OC
Second: COc1cc2nc(C#Cc3nc4cc(OC)c(OC)cc4[nH]3)[nH]c2cc1OC
The “activity change, negative = cytotoxic” value of the first is lower: -19.4% for the first, 22.1% for the second.

Going from `COC(=O)c1cc(NC(=O)CCc2c(C)nc3c4c(C)cc(C)nc4nn3c2C)cc(C(=O)OC)c1` to `Cc1cc2c(cc3c(SCc4cccc(Cl)c4)nnc(C)n32)o1`, the “activity change, negative = cytotoxic” value rises from -6.9% to 3.88%.

Compared with `O=C(CSCc1cccs1)N1CCCC1`, `CC1CC(C)CN(C(=O)CSc2ccsc2[N+](=O)[O-])C1` (centres undefined) is higher in “activity change, negative = cytotoxic” value: -3.61% for the first, 0.397% for the second.

For `Cc1nc2sc(C(=O)c3ccccc3)c(N)c2c2c1CCCC2`, the Potency was 23.1 µM (active).
With `Cc1[nH]n(-c2cccc(Cl)c2)c(=O)c1/C=N/n1c(C)nc2ccccc2c1=O` the Potency was 10.3 µM (active).
In the case of `COC(=O)Nc1nc2ccc(Sc3ccccc3)cc2[nH]1`, the Potency is reported as 1.46 µM (active).
For `COc1ccc(Cl)cc1NC(=O)CN(C)C(=O)c1cc(-c2cccs2)nn1-c1ccccc1`, the Potency was 20.6 µM (active).
With `COC(=O)Cc1[nH]n(-c2nc3ccccc3s2)c(=O)c1C(C)=Nc1ccc(OC)cc1` the Potency was 9.2 µM (active).
For `CN(C)c1ccc(/C=C/c2sc3ccccc3[n+]2CCCCBr)cc1`, the Potency was 1.3 µM (active).
With `CN(C)c1ccc(/C=C/c2sc3ccccc3[n+]2C)cc1` the Potency was 6.51 µM (active).
In the case of `CCOC(=O)c1ccc(N2C(=O)c3[nH]nc(-c4ccccc4)c3C2c2ccc(C(C)C)cc2)cc1` (centres undefined), the Potency is reported as 18.4 µM (active).
For `O=C(Cn1cnc2c(cnn2-c2ccccc2)c1=O)NCc1ccccc1`, the Potency was 8.2 µM (active).
In the case of `O=c1c2cc(Br)ccc2nc(-c2cccc(Cl)c2)n1O`, the Potency is reported as 9.2 µM (active).
For `O=C(CSc1ccsc1[N+](=O)[O-])N1CCCCC1`, the Potency was 18.4 µM (active).
For `Cc1nnc(NC(=O)CSc2nccn2-c2cccc(C)c2C)s1`, the Potency was 3.66 µM (active).
